Results filed as inconclusive are left out. Calls of active or inactive are those of the source. Unless noted, the call rests on the fitted dose curve; in most records, active means well fitted curve in the direction sought with a large enough effect in the repeat runs; inconclusive means weak or mixed curves; inactive means no such curve, though single readings can be large; an effect the other way counts as inactive or inconclusive.
Columns and labels:
[1] = qHTS assay to identify small molecule antagonists of the estrogen receptor alpha (ER-alpha) signaling pathway using the BG1 cell line in the presence of 0.1 nM 17-beta-estradiol - cell viability counter screen (AID 1259241); further: nearly all actives have a fitted effect of over 40% in size
Outline: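 Cells were plated and left 24 hr, compounds in DMSO were pinned in, 17beta-estradiol was added to 0.1 nM final, and after 22 hr CellTiter-Fluor reagent was added for 30 min before fluorescence was read.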

[2] = qHTS assay to identify small molecule antagonists of the androgen receptor (AR) signaling pathway using the MDA cell line in the presence of 0.5 nM R1881 - cell viability counter screen (AID 1259242); further: nearly all actives have a fitted effect of over 45% in size
Outline: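 R1881 at 0.5 nM final stimulated MDA-kb2 cells during 16 hr compound treatment at 37C. Cytotoxicity read: CellTiter-Fluor fluorescence after 30 min.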

[3] = qHTS assay to identify small molecule HDAC inhibitors (AID 1259364);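 further: wild-type HCT-116 cells with endogenous class I/II HDAC activity; top concentration of the series differs between compounds; nearly all actives have a fitted effect of over 45% in size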
Outline: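 Relative class I and II HDAC activity is taken from the luminogenic signal in HCT-116 cells, with compound exposure 2 hr and reagent development 30 min at room temperature.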

[4] = qHTS assay to identify small molecule HDAC inhibitors - cell viability counter screen (AID 1259365); further: series mostly up to about 92 µM; nearly all actives have a fitted effect of over 50% in size
Outline: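 Counter screen in wild-type HCT-116 cells: compounds dissolved in DMSO are pin-transferred onto overnight-plated cells and left 2hr at 37C. ATP-based CellTiter-Glo luminescence then measures viable cells.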

[5] = qHTS assay to identify small molecule agonists of the sonic hedgehog signaling (Shh) pathway - cell viability counter screen (AID 1259366); further: nearly all actives have a fitted effect of over 50% in size
Outline: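 Cells are plated at 2,000 per well and left 4hr at 37C, 5% CO2 before compound addition. After 23hr of treatment, CellTiter-Fluor reagent is added for 1hr at 37C and fluorescence is measured.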

[6] = qHTS assay to identify small molecule antagonists of the sonic hedgehog signaling (Shh) pathway - cell viability counter screen (AID 1259367); further: nearly all actives have a fitted effect of over 55% in size
Outline: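 Using CellTiter-Fluor, viability of Gli1-Luc reporter 3T3 cells is read by fluorescence in the wells used for the Shh luciferase assay. Treatment lasts 23 hr with conditioned medium, then reagent 1 hr at 37C.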

[7] = qHTS assay to identify small molecule agonists of the sonic hedgehog signaling (Shh) pathway (AID 1259368; calls by dose curve;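 further: NIH/3T3-derived 3T3Gli1-Luc cells carrying a stable Gli1-driven firefly luciferase reporter; series mostly up to about 92 µM; nearly all actives have a fitted effect of over 15% in size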)
Outline: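 Mouse fibroblast (NIH/3T3) reporter cells with stably integrated Gli1-Luc were treated 24 hr with compound; firefly luciferase luminescence served as the read-out.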

[8] = qHTS assay to identify small molecule antagonists of the sonic hedgehog signaling (Shh) pathway (AID 1259369; calls by dose curve; further: nearly all actives have a fitted effect of over 45% in size)
Outline: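 Conditioned medium drives Shh signalling in 3T3Gli1-Luc cells; compounds in DMSO co-applied, 24hr at 37 C, then luciferase luminescence.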

[9] = molecular target: Estrogen receptor beta (Homo sapiens) (UniProt Q92731); experiment: qHTS assay to identify small molecule agonists of the estrogen receptor beta (ER-beta) signaling pathway (AID 1259377; active means well fitted activation curve with a large enough effect in the signal ratio in the repeat runs, not every such curve was filed as active; the % refers to the signal ratio)
Outline: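 Agonist mode cell assay in GripTite HEK293T cells expressing an ER-beta fusion that drives beta-lactamase from an Upstream Activator Sequence; 16 hr compound exposure at 37C, then 2 h LiveBLAzer B/G FRET substrate at room temperature, fluorescence read-out.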

[10] = molecular target: Estrogen receptor beta (Homo sapiens) (UniProt Q92731); experiment: qHTS assay to identify small molecule antagonists of the estrogen receptor beta (ER-beta) signaling pathway (AID 1259378; active means well fitted inhibition curve with a large enough effect in the signal ratio in the repeat runs, not every such curve was filed as active; the % refers to the signal ratio)
Outline: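 Antagonist mode: compounds added to beta-lactamase reporter HEK293T ER-beta-UAS cells stimulated with E2 (1nM final), 16 hr at 37C. LiveBLAzer B/G FRET substrate, 2 hours room temperature, fluorescence read-out.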

[11] = qHTS assay to identify small molecule agonists of the androgen receptor (AR) signaling pathway in the presence of an antagonist - cell viability counter screen (AID 1259379);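 further: MDA-kb2 human breast cancer cells carrying an MMTV luciferase reporter; series mostly up to about 92 µM; nearly all actives have a fitted effect of over 25% in size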
Outline: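 A CellTiter-Fluor read-out measured viability of MDA-kb2 reporter cells (MMTV promoter with AR and GR response elements). Treatment: nilutamide 3.0uM final with compounds at 15 concentrations, 16 hr, 37C, 0% CO2.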

[12] = qHTS assay to identify small molecule agonists of the estrogen receptor beta (ER-beta) signaling pathway - cell viability counter screen (AID 1259380); further: nearly all actives have a fitted effect of over 30% in size
Outline: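 Cells used were ER-beta-UAS-bla HEK293T in medium with 2% charcoal-stripped FBS. They were treated for 16 hr at 37C. Viability came from CellTiter-Glo luminescence.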

[13] = qHTS assay to identify small molecule antagonists of the estrogen receptor beta (ER-beta) signaling pathway - cell viability counter screen (AID 1259382); further: series mostly up to about 92 µM; nearly all actives have a fitted effect of over 55% in size
Outline: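 Agonist-stimulated (1nM E2) ER-beta-UAS-bla HEK293T cells are incubated with library compounds for 16 hr at 37C. Cell viability is then assessed in the reporter-assay wells by adding CellTiter-Glo and reading luminescence after 30 min.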

[14] = qHTS assay to identify small molecule agonists or antagonists of the thyroid stimulating hormone receptor (TSHR) signaling pathway - wild type cell line counter screen (AID 1259384; calls by dose curve)
Outline: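 Counter screen in untransfected Hek293: compounds (15-point titration, triplicate) plus phosphodiesterase inhibitor Ro20-1724 added after 18 h plating; 30 min RT. Intracellular cAMP via competitive d2/cryptate immunoassay, 1 h incubation.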

[15] = molecular target: Thyrotropin receptor (Homo sapiens) (UniProt P16473); experiment: qHTS assay to identify small molecule antagonists of the thyroid stimulating hormone receptor (TSHR) signaling pathway (AID 1259385; calls by dose curve; further: nearly all actives have a fitted effect of over 20% in size)
Outline: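 Antagonist mode: compound-treated TSHR-expressing HEK293 cells were stimulated with 1.5 ng/mL TSH (final) in presence of Ro20-1724 for 30 min at RT. HTRF cAMP detection after 1 h; each compound tested at 15 concentrations, triplicate.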

[16] = qHTS assay to identify small molecule phospholipidosis (PLD) inducers (AID 1259344; active means well fitted curve in the direction sought with a large enough effect; an effect the other way counts as inactive or inconclusive)
Outline: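 Fluorescent phospholipid staining (LipidTOX Red) measured by automated microscopy in fixed HepG2 cells after 24 h treatment; nuclei counterstained with Hoechst 33342; amiodarone as reference inducer.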

[17] = molecular target: Estrogen receptor (Homo sapiens) (UniProt P03372); experiment: qHTS assay to identify small molecule antagonists of the estrogen receptor alpha (ER-alpha) signaling pathway using the BG1 cell line in the presence of 0.1 nM 17-beta-estradiol (AID 1259244); further: nearly all actives have a fitted effect of over 50% in size
Outline: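 VM7Luc4E2; 4xERE-luciferase; 0.1 nM E2 final; 22 h co-incubation, 37C; ONE-Glo luminescence after 30 min at room temperature.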

[18] = molecular target: Estrogen receptor (Homo sapiens) (UniProt P03372); experiment: qHTS assay to identify small molecule agonists of the estrogen receptor alpha (ER-alpha) signaling pathway in the presence of an antagonist (AID 1259383; calls by dose curve; further: top concentration of the series differs between compounds; nearly all actives have a fitted effect of over 15% in size)
Outline: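 Using VM7Luc4E2 cells seeded 24hr before treatment, antagonist ICI-182,780 (10.0nM final) was added, followed by compounds at 15 concentrations. Plates incubated 22hr; ONE-Glo luminescence quantified reporter activity.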

Measured: Potency

Chain of Estrogen receptor beta (Homo sapiens) (Q92731 whole entry, looked up, the tested form may be a part): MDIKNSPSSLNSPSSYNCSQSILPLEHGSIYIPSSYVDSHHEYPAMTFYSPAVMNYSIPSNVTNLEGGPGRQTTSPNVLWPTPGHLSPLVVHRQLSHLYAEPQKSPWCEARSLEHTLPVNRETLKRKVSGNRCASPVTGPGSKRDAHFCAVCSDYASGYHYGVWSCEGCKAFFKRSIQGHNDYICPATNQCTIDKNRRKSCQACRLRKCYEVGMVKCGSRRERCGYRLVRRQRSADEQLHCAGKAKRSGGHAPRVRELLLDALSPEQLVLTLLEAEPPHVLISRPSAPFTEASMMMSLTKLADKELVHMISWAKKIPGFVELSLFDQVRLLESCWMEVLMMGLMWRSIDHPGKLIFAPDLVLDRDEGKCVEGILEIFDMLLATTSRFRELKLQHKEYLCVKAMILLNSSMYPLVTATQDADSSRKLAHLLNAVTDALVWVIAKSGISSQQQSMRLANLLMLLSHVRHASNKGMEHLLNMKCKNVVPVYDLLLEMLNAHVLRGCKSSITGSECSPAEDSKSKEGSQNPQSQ
Chain of Estrogen receptor (Homo sapiens) (P03372 whole entry, looked up): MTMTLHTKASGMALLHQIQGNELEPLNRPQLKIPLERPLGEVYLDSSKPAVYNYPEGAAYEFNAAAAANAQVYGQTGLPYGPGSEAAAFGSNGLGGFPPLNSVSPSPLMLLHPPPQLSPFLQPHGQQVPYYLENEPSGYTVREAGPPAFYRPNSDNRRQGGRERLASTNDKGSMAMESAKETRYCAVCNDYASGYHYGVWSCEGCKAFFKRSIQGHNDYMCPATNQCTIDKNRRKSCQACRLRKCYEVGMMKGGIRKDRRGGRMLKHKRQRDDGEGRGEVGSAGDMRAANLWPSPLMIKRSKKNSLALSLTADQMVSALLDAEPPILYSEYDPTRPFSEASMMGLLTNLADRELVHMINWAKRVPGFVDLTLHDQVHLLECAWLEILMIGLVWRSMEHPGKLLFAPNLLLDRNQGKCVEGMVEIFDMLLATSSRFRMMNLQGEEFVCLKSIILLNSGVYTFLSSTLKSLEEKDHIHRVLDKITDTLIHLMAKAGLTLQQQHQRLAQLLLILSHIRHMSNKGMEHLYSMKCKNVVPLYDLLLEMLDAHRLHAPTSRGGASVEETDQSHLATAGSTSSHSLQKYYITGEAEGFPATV
Chain of Thyrotropin receptor (Homo sapiens) (P16473 whole entry, looked up): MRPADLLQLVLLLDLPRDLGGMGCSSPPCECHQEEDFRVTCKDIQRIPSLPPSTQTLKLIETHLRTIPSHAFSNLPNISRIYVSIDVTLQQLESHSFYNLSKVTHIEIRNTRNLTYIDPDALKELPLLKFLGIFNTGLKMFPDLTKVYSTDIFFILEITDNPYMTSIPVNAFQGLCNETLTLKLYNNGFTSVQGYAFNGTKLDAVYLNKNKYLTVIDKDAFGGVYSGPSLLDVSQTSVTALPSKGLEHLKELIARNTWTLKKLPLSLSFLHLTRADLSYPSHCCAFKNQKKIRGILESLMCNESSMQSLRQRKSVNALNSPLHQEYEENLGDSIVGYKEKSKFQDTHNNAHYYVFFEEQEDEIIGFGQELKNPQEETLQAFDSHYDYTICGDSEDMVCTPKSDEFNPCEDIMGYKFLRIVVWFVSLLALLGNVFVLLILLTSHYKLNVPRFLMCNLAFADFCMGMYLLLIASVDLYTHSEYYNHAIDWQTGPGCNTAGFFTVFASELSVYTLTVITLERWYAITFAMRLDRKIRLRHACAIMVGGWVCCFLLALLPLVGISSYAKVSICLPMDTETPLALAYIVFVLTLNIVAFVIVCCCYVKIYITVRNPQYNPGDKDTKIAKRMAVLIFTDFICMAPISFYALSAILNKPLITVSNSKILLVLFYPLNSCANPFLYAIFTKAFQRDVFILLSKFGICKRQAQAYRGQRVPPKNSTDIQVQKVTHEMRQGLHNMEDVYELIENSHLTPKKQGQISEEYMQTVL

CCCCC(=O)Cl
inactive: [1] | [2] | [3] | [4] | [5] | [6] | [7] | [8] | [9] | [10] | [11] | [12] | [13] | [14] | [15]

COc1ccc(C(=O)N2CCCC2=O)cc1
inactive: [1] | [2] | [16] | [3] | [4] | [5] | [6] | [7] | [8] | [11] | [12] | [13] | [14] | [15]

CCCCCCBr
inactive: [1] | [2] | [3] | [4] | [5] | [6] | [7] | [8] | [11] | [12] | [14] | [15]

C[C@]12CC[C@H]3[C@@H](CC=C4C[C@@H](O)CC[C@@]43C)[C@@H]1CC[C@@H]2O
inactive: [1] | [2] | [16] | [3] | [4] | [5] | [6] | [7] | [8] | [10] | [11] | [13]

CCN(CC)CCOC(=O)C(C)(c1ccccc1)c1ccccc1
inactive: [1] | [2] | [3] | [4] | [5] | [6] | [7] | [8] | [9] | [11] | [12] | [14] | [15]

O=C1OC(=O)C2C1C1(Cl)C(Cl)=C(Cl)C2(Cl)C1(Cl)Cl (stereo not drawn)
inactive: [1] | [2] | [17] | [3] | [4] | [6] | [7] | [9] | [10] | [11] | [12] | [13] | [18] | [14] | [15]

COC(=O)C(C)Oc1ccc(Oc2ccc(Cl)cc2Cl)cc1 (stereo not drawn)
inactive: [1] | [2] | [3] | [4] | [5] | [6] | [7] | [8] | [9] | [10] | [11] | [12] | [13] | [14] | [15]

ClCC(Cl)(Cl)Cl
inactive: [1] | [2] | [17] | [3] | [4] | [6] | [7] | [10] | [11] | [12] | [13] | [18]

CC(C)[N+](=O)[O-]
inactive: [1] | [2] | [3] | [4] | [5] | [6] | [7] | [8] | [11] | [12] | [14] | [15]

COc1cc(OC)nc(NC(=O)NS(=O)(=O)c2ncccc2OCC(F)(F)F)n1
inactive: [1] | [2] | [17] | [3] | [4] | [6] | [7] | [10] | [11] | [18] | [14] | [15]

CCOP(=S)(OCC)SCSP(=S)(OCC)OCC
inactive: [1] | [2] | [17] | [3] | [4] | [6] | [7] | [9] | [11] | [13] | [14]

CC(C=O)Cc1ccc2c(c1)OCO2 (stereo not drawn)
inactive: [1] | [2] | [3] | [4] | [5] | [6] | [7] | [8] | [9] | [10] | [11] | [12] | [13] | [14] | [15]
